Screens: PubChem BioAssay, several laboratories
sPLA2-III inh: Inhibits HGIII-sPLA2 liposome hydrolysis, primary screen. Q9NZ20. inhibition, % at 12.2 µM. actives 0.56% (n = 370,000). QFRET BODIPY PC-A2 liposome hydrolysis, fluorescence;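 active means inhibition above mean plus 3 SD of compounds lying within the high and low control bounds, cut at about 19% in these data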;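 further: 0% = median of test compound wells and 100% = no enzyme DMSO wells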
Target sequence (Q9NZ20 whole entry, looked up): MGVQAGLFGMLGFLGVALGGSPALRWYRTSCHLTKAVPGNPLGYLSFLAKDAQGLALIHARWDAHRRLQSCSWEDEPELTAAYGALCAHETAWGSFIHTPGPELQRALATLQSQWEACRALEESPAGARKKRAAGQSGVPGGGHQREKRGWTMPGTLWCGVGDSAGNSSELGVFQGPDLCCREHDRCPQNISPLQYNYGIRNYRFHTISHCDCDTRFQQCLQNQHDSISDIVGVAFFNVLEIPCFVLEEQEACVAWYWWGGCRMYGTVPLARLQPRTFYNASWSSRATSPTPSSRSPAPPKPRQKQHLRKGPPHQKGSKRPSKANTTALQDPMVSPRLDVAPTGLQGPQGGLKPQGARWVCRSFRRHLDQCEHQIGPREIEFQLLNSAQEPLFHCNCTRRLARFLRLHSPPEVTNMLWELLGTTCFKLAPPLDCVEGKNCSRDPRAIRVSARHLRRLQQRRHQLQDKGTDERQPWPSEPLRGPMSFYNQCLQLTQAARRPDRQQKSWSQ
ARNT-TACC3 inh: disruptors of human ARNT/TACC3 interaction. Q9Y6A5. AlphaScreen His-ARNT PAS-B/GST-TACC3 binding, luminescence; TACC3 fragment carries E629A point mutation. inhibition, % at 9.99 µM. actives 0.66% (n = 390,000);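 active means mean inhibition of replicates at least 50% and at least half of replicates each reaching 50%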;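 further: 0% = complete ARNT plus TACC3 wells and 100% = ARNT alone without TACC3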
DAGLB inhibitor: blocks human DAGLB lipase activity; Q8NCG7; actives 0.059% (n = 340,000); inhibition, % at 5.17 µM; HEK293T DAGLB membrane lysate, EnzChek fluorogenic substrate; in the data active means inhibition above about 34%;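 further: 0% = enzyme with vehicle and 100% = wells lacking enzyme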
NadD block: NadD (S. aureus) enzyme inhibition | purified NadD enzyme, colorimetric absorbance read-out | inhibition, % at 20 µM | actives 0.78% (n = 360,000); in the data active means inhibition above about 26%
Neddylation inh: inhibitors of human cullin neddylation | TR-FRET cullin neddylation, biochemical | inhibition, % at 25 µM | actives 0.58% (n = 360,000); in the data active means inhibition above about 36%
NadD conf: NadD (S. aureus) inhibition, single concentration confirmation | shares compounds with NadD block | purified S. aureus NadD, colorimetric enzyme assay | inhibition, % at 20 µM | actives 13% (n = 2,000) | AID 624309; in the data active means inhibition mostly above about 42%, no sharp cut-off; inactive means mostly below about 42%
An asterisk follows results filed as active; / = no result given. Shown are actives, neighbours in structure and some others; about 2% of the full set was active somewhere.

SMILES	sPLA2-III inh	ARNT-TACC3 inh	DAGLB inhibitor	NadD block	Neddylation inh	NadD conf
CCNc1nc(NCC)nc(OCCOC(C)=O)n1	-2.7	-6.4	1.3	0.0	1.8	/
O=C(O)COc1ccccc1/C=C1\SC(=Nc2ccc(F)cc2)N(c2ccc(F)cc2)C1=O	-23.2	4.0	3.8	4.5	-6.3	/
Cc1cc2nc(-c3ccc(SCC(=O)Nc4ccc5c(c4)OCCO5)nc3)[nH]c2cc1C	-29.5	-2.4	-2.2	29.7*	12.5	20.4
Cc1ccc(CC(=O)N/N=C/c2ccc(OC(=O)c3ccc([N+](=O)[O-])cc3)cc2)cc1	0.1	-4.1	0.0	32.7*	9.2	5.3
CC(C)(C)C(=O)NNc1nc(-c2ccccc2)c2cc(Br)ccc2n1	-7.9	6.3	-3.3	-1.1	-15.9	/
Cc1ccc(NC(=O)c2ncn(CCCN(CCCn3cnc(C(=O)Nc4ccc(C)c(C)c4)n3)Cc3ccc4[nH]ccc4c3)n2)cc1C	-10.0	-0.8	1.6	38.7*	-13.8	31.7
COc1ccccc1NC(=O)Cn1nnc(C(=O)NCc2ccc3c(c2)OCO3)c1N	3.0	-1.1	3.1	-7.9	3.1	/
Cc1ccc2[nH]c3ccccc3c(=O)c2c1	4.6	16.5	-0.6	-0.9	/	/
CCCCC(CC)C(=O)Nc1cc(C(=O)NCc2ccc(C)cc2)ccc1N1CCC2(CC1)CC(c1ccccc1)=NO2 (configuration not stated)	-8.1	0.0	-18.6	32.8*	-1.9	2.1
Cc1ccc(-c2cc(C(=O)Nc3ccc(S(=O)(=O)Nc4nccs4)cc3)c3ccccc3n2)c(C)c1	-38.9	/	12.3	62.9*	0.1	52.5*
O=S(=O)(c1ccc(NC(=S)N/N=C/c2ccc(Oc3ccccc3)cc2)cc1)N1CCOCC1	4.7	-6.1	-1.5	28.4*	8.9	-2.7
O=C(N/N=C/c1ccco1)c1cnccn1	-11.2	13.7	-5.1	-2.9	-4.8	/
O=C1CN(CC(=O)N2CCCCC2)c2ccccc2O1	3.0	22.4	1.0	7.3	-11.8	/
COc1cc(OC)cc(-c2c(C#Cc3ccsc3)c3cc(-c4cccc5[nH]cc(C=O)c45)ccc3n2C)c1	12.7	-4.1	1.9	45.8*	-0.5	29.0
O=C(CN1CCOCC1)N[C@@H]1CC[C@@H](CCNC(=O)C2CCC2)O[C@@H]1CO	/	-4.9	/	/	/	/
Oc1[nH]c2ccccc2c1N=Nc1ccccn1	4.8	0.3	0.8	2.1	-2.8	/
C[C@H](CO)N1C[C@H](C)[C@H](CN(C)C(=O)Nc2ccccc2)Oc2ccc(NC(=O)Nc3cccc4ccccc34)cc2CC1=O	/	-3.0	/	/	/	/
Cc1ccc(S(=O)(=O)Nc2ccc(Nc3nccn4c(-c5cccc(OC(F)(F)F)c5)cnc34)cc2)cc1	-8.6	/	/	32.8*	/	52.5*
O=C(c1ccc(Cl)c(S(=O)(=O)N2CCc3ccccc3C2)c1)N1CCN(c2ccccc2)CC1	13.4	4.0	-10.9	2.4	-32.4	/
NC(=O)[C@@H]1CC2(CC(c3cccc(NC(=O)CC(c4ccccc4)c4ccccc4)c3)=NO2)CN1C(=O)c1ccc(Cl)cc1 (some centres not stated)	-59.1	-3.9	-1.1	31.6*	-26.0	23.1
CCOC(=O)/C=c1\s/c(=C\c2ccc3cc(OC)ccc3c2)c(=O)n1CC(=O)NCc1ccc2c(c1)OCO2	7.9	-11.0	-1.4	32.6*	22.0	-3.3
COc1ccc(-c2coc3c(C)c4oc(=O)c(CCC(=O)O)c(C)c4cc23)cc1	/	43.9	3.5	-0.8	35.8	/
COCCNC(=O)C[C@H]1C=C[C@H](NC(=O)NC2CCCCC2)[C@@H](CO)O1	/	2.5	/	/	/	/
C[C@@H]1CN([C@H](C)CO)C(=O)c2cc(NC(=O)Nc3ccc4c(c3)OCO4)ccc2O[C@@H](C)CCCCO[C@H]1CN(C)Cc1ccc(Cl)c(Cl)c1	/	5.8	/	/	/	/
CN(C)c1ccc(-c2cccc(C3CC=CC4C3C(=O)N(Cc3ccccc3)C4c3ccc(C(F)(F)F)cc3)c2)cc1 (configuration not stated)	-6.7	1.2	-5.6	31.1*	8.2	12.7
COc1ccc(-c2cnc3c(NC(C)=O)cc(-c4ccsc4)cn23)cc1OC	/	/	/	0.1	/	/
CCOc1ccc2nc(N3CCCCCC3)sc2c1	/	8.8	-4.2	-5.9	11.7	/
